Compounds without any hit were thinned out: in the full panel of roughly 83,000, 20% have a hit.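 For each line, cells grew in 96-well plates with the test compound present at a single concentration for 48 hours.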 Unmarked numbers belong to inactive results. Activity calls are given as the source filed them. The calls were made as follows: active = growth percent below 10; inactive = the rest.

This experiment has as its system HL-60(TB) leukemia. Nature of the experiment: NCI-60 one-dose screen, 48 h (100 = growth as untreated, 0 = no growth, -100 = all killed). Particulars: 10 µM unless noted.
Turning to `CCN(CC)CCCC(C)Nc1c2ccc(C)cc2nc2ccc(OC)cc12` (stereo not given), the growth was 11.4%.

Take `O=C(CCCCNC(=O)c1cc(=O)c(O)co1)Nc1ccccc1`: the growth was 54.7%. In the case of `COc1ccc2c(c1)C(=O)c1c-2c(OCCN(C)C)nc2ccccc12`, the growth is 25.4%. Regarding `Nc1cc(NN=C(c2ccc(O)cc2)c2ccc(O)cc2)c([N+](=O)[O-])cc1[N+](=O)[O-]`, the growth was 66.4%. Take `Cc1cc(-c2ccccc2)cc(C)n1`: the growth was 104%. Under `COc1ccc(C2CC(c3ccc(Nc4nc(Nc5ccc(F)cc5)nc(Nc5ccc(F)cc5)n4)cc3)=NN2C(C)=O)cc1` (stereo not given) stands 17.1%. Under `N#C/C(=C\c1ccc(-c2ccc(Br)cc2)o1)c1nc(-c2cccs2)cs1` stands 92.7%. Next, `CCCCCn1c(=N)n(CC(O)COc2cccc(C)c2)c2ccccc21` (stereo not given): 2.51% (active); `COc1ccc2nc(C)cc(Nc3ccccc3O)c2c1`: 5.11% (active); `O=C(CC(=O)c1cccc(Cl)c1)c1cccc(Cl)c1`: 4.17% (active).

Consider `O=[N+]([O-])c1ccc(-c2noc(-c3cccs3)n2)cc1`, for which the growth is 70.1%. Take `COc1cc(-c2nc3sccn3c2-c2ccnc(NCCNS(=O)(=O)c3ccc(F)cc3)n2)ccc1F`: the growth was -17.4% (active). Take `Cc1nc(Nc2nc3ccccc3o2)nc(-c2cccc([N+](=O)[O-])c2)c1C(=O)Nc1ccc(F)c(Cl)c1`: the growth was -22.1% (active). Next, `Cc1ccc2c(n1)C(=O)c1[nH]c3ccccc3c1C2=O`: 67.8%; `COc1cccc(C(=O)Nc2cccc(NC(=O)c3ccccn3)c2)c1`: 87.8%; `COc1ccc2nc3c(cc2c1)C(=O)CC(c1ccccc1)C3` (stereo not given): -1.74% (active).

In the case of `COC(=O)[C@]12CC[C@@H](C)[C@H](C)[C@@H]1C1=CC[C@@H]3[C@@]4(C)C(C=O)=C[C@@](C)(COC(=O)/C=C/c5ccccc5)[C@@H]4[C@H](O)C[C@@]3(C)[C@]1(C)CC2`, the growth is -13% (active). For `CCOc1ccccc1NC(=O)c1cc2ccccc2cc1O`, the growth was 48.8%. As for `O=C1c2cc3c(cc2-c2c1c1ccc(F)cc1c(=O)n2CCCN1CCOCC1)OCO3`, the growth is 13.7%. Next, `O=C1C=C(c2ccccc2)C(O)(c2ccccc2)C1` (stereo not given): 85.2%. `Cc1nc2sc(C(=O)Nc3cccc(Cl)c3C)c(N)c2cc1C(O)c1ccccc1` (stereo not given): the growth is -42.3% (active). Regarding `NC(C(=O)O)c1ccc([N+](=O)[O-])cc1` (stereo not given), the growth was 95.8%. Under `CCOC(=O)C1C(C(=O)OCC)C2C(=O)C3C(C(=O)OCC)C(C(=O)OCC)C3C(=O)C12` (stereo not given) stands 96.7%; under `Cn1cc(-c2csc(-c3cn(CCN)c4ccccc34)n2)c2cccnc21`, 26.5%.

As to `O=C(NCc1cccnc1)c1cc(-c2csc3c(=O)cc(N4CCOCC4)oc23)cc2c1OCCO2`, the growth was -35.1% (active). With `Cc1ccc2c(C3C(C#N)=C(N)Oc4cc5ccccc5cc43)cc(=O)oc2c1` (stereo not given), the growth is -14.2% (active). For the compound `COc1ccc(C(=O)c2cc3c(N)c(C(=O)Nc4cccc(OC)c4)sc3nc2C)cc1`, the growth is -44.5% (active). Take `O=C1c2cc3c(cc2-c2c1c1cc(F)c(F)cc1c(=O)n2CCCn1ccnc1)OCO3`: the growth was -15.4% (active).

For the compound `CCOc1nc(-c2ccccc2)cc2c(O)c(-c3nnco3)[nH]c(=O)c12`, the growth was 34.6%. Next, `NC(N)=N/N=C/c1ccc(Br)cc1`: -0.0458% (active); `O=C1c2ccc3c4c(ccc(c24)C(=O)N1CCCNCc1ccccc1F)C(=O)N(CCCNCc1ccccc1F)C3=O`: -59% (active). As for `COc1ccc(/C(C)=C(\c2ccc(Cl)cc2)c2ccc(OCCN(C)C)cc2)cc1F`, the growth is 58.2%. Regarding `CCCCCCCC1(C)NC(=O)NC1=O` (stereo not given), the growth is 100%.

As to `C=CC[P+](c1ccccc1)(c1ccccc1)c1ccccc1`, the growth was 4.03% (active). Next, `Cc1cccc(-c2nc(N(C)c3ccc4ncsc4c3)c3ccccc3n2)n1`: 50.4%; `Clc1nc(N2CCC[N+]3(CC2)CC[N+]2(CCCNCC2)CC3)nc(N2CCC[N+]3(CC2)CC[N+]2(CCCNCC2)CC3)n1` (stereo not given): 97%; `C=C(C[n+]1ccccc1)[C@@H]1CC[C@]2(C(=O)OC)CC[C@]3(C)[C@H](CC[C@@H]4[C@@]5(C)CC[C@H](O)C(C)(C)[C@@H]5CC[C@]43C)[C@@H]12`: 93.5%.

With `COc1cnc2c(c1)C(=O)c1c-2n(CCCN2CCCC2)c(=O)c2cc(Cl)ccc12`, the growth is 27.9%.

As to `CCOC(=O)Nc1nn[nH]n1`, the growth was 47.7%. In the case of `CN1CCN(c2nc(C3=C(c4c[nH]c5ccccc45)C(=O)NC3=O)c3ccccc3n2)CC1`, the growth was 30.7%.
